Drawing on PubChem BioAssay (NCI), this text covers growth for 40 compounds.

Molecules are shown by their SMILES. About 83,000 compounds went through this panel and 20% of them were active in at least one assay; those are over-represented in the sample as a whole.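 Negative percent growth values reflect cell death: -40 means 40% of the cells present at the start died, and -100 means all died.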 Values without a mark were called inactive. Activity calls are given as the source filed them. Rule for the calls: active = growth percent below 10; inactive = the rest.

In one assay the test system is OVCAR-5 ovarian. The assay is described as follows: NCI-60 one-dose screen, 48 h (100 = growth as untreated, 0 = no growth, -100 = all killed). The settings on record: 10 µM unless noted.
As to `N#Cc1c(-c2ccccc2)cc(-c2ccccc2)n(CCCCC(=O)O)c1=O`, the growth was 98%. Still for that read-out and setting: then `CCOC(=O)/C=C1/SC(=Nc2ccc(C#N)cc2)N(Cc2ccco2)C1=O`, with 37.4%; and `O=C(NCCNC(=O)Oc1cccc2ccccc12)Oc1cccc2ccccc12`, with 105%; and `Oc1ccc(/C=N/Nc2nc3ccccc3s2)c(O)c1`, with 47.1%. Same read-out and setting: under `C=C1CC[C@@H]2[C@](C)(COC(C)=O)[C@H](OC(C)=O)CC[C@@]2(C)[C@@H]1CC(NCc1ccccc1)C1=CCOC1=O` (stereo not given in full) stands 102%; under `Nc1nc(SCc2cccnc2)c2ncn(C3OC(CO)C(O)C3O)c2n1` (stereo not given), 90.1%; under `COc1ccc(C2=NN(C=O)C(c3cccc(Nc4ccnc5cc(Cl)ccc45)c3)C2)cc1` (stereo not given), 51.5%. With `O=CN1N=C(c2ccc(Nc3ccnc4cc(Cl)ccc34)cc2)CC1c1ccc(Cl)cc1` (stereo not given), the growth was 41.9%. The same measure, in the same setting: under `Cc1sc2nc(N3CCCCC3)[nH]c(=O)c2c1C` stands 108%. Still for that read-out and setting: under `Cc1ccc(N/N=C(/C(=O)c2ccc(Cl)cc2)c2nc(C)cc(=O)[nH]2)cc1` stands 122%.

Another assay has as its system OVCAR-4 ovarian. The description is as above. The following applies: 10 µM unless noted.
Consider `CCCc1n(Cc2ccc3ccccc3c2)cc[n+]1Cc1ccc2ccccc2c1`, for which the growth was 9.35% (active). Take `CC(=O)OCC(=O)[C@@]1(O)CC[C@H]2[C@@H]3CCC4=CC(=O)CC[C@]4(C)[C@@]3(F)[C@@H](O)C[C@@]21C`: the growth was 105%.

As for `COC(=O)[C@H](Cc1cnc[nH]1)NC(=O)[C@@H](NC(=O)Nc1cc(C(F)(F)F)cc(C(F)(F)F)c1)C(C)C`, the growth was -85.1% [100 µM] (active). Still for that read-out and setting: under `COc1ccccc1-n1c(-c2ccc(O)cc2C)cn2c3c(=O)[nH]c(=O)n(C)c3nc12` stands 84.4%; under `Nc1nc(Nc2ccccc2SSc2ccccc2Nc2nc(N)nc(-c3cccc(Cl)c3)n2)nc(-c2cccc(Cl)c2)n1`, 120%. Still for that read-out and setting: then `COc1ccc2c(c1)C(=Nc1cc(OC)c(OC)c(OC)c1)C(=O)N2`, with 111%. Consider `CC1C(=O)NC2=Nc3ccccc3C(=O)NN21` (stereo not given), for which the growth is 107%. Same read-out and setting: then `CC1c2ccccc2-c2ccccc2N1C` (stereo not given), with 110%. `CCC(C)C1NC(=O)C(CCNCS(=O)(=O)O)NC(=O)C(NC(=O)C(CCNCS(=O)(=O)O)NC(=O)C(NC(=O)C(CCNCS(=O)(=O)O)NC(=O)CCCCC(C)C)C(C)O)CCNC(=O)C(C(C)O)NC(=O)C(CCNCS(=O)(=O)O)NC(=O)C(CCNCS(=O)(=O)O)NC(=O)C(C(C)CC)NC1=O` (stereo not given): the growth is 58.1%. Take `O=C(N/N=C/c1ccc(Cl)cc1Cl)c1ccccc1Nc1cccc(C(F)(F)F)c1`: the growth is 65.6%. Still for that read-out and setting: under `COc1cnc2c(c1)C(=O)c1c-2n(CCCN2CCNCC2)c(=O)c2cc(F)ccc12` stands 23%; under `O=C(/C=C/c1cccc(Nc2ccnc3cc(Cl)ccc23)c1)c1ccc(Cl)cc1`, 45.6%.

For the compound `Nc1c(C(=O)Nc2cccc(Cl)c2)sc2nc3c(cc12)C(O)CCC3` (stereo not given), the growth was 52.7%. On the same count and under the same terms, then `Nc1nc(Nc2ccccc2SSc2ccccc2Nc2nc(N)nc(C(Cl)(Cl)Cl)n2)nc(C(Cl)(Cl)Cl)n1`, with 65.3%. Still for that read-out and setting: under `Cc1ccc(/C=C(/C#N)n2nnc3ncccc32)cc1` stands 25.7%. In the case of `O=C1C=CC(=O)N1c1ccccn1`, the growth is 100%.

On to `c1ccc(COc2ccc(Nc3ncnc4c3cnn4-c3ccccc3)cc2)cc1`, for which the growth was 91.3%. On to `CN1C(=O)C(C2=NN(C=O)C(c3ccc(F)cc3)C2)C(=O)N(C)C1=O` (stereo not given), for which the growth is 102%.

On to `COc1ccc(C(=O)/C=C/c2cccc(Nc3ccnc4cc(Cl)ccc34)c2)cc1`, for which the growth is -46% (active). In the case of `Cc1n(Cc2ccc3ccccc3c2)cc[n+]1Cc1ccc2ccccc2c1`, the growth is 9.29% (active). On to `O=C(/C=C/c1ccc(C(F)(F)F)cc1)c1ccc(Nc2nc(NCCO)nc(NCCO)n2)cc1`, for which the growth is 62.3%.

Take `O[N+]1=CC=CCC1=S.On1ccccc1=S.[Zn]`: the growth is -95.6% (active).

Consider `Cn1c(=O)c2[nH]c(=S)n(Cc3ccccc3)c2n(C)c1=O`, for which the growth is 98.9%. On the same count and under the same terms, under `COc1cc(/C=C/C(=O)c2c(C)n([O-])c3ccc(Cl)cc3[n+]2=O)cc(OC)c1OC` stands 71%; under `COc1ccc(Oc2ccccc2NC(=O)CNC(=O)c2cccc3ccccc23)cc1`, 67.2% [5 µM]; under `CN[C@@H]1C(OC2[C@H](O[C@H]3[C@H](O)[C@@H](O)[C@H](N=C(N)N)[C@@H](O)[C@@H]3N=C(N)N)OC(C)[C@]2(O)CO)OC(CO)C(O)C1O` (stereo not given in full), 111%. Regarding `CNc1nc(NC2CCCC2)nc(Sc2ccc(OC)cc2)n1`, the growth is 36.9% [100 µM]. Regarding `COc1ccc(OC)c(CCn2cncc2-c2c[nH]c3cc(Br)ccc23)c1`, the growth is 21.6%. With `COc1cnc2c(c1)C(=O)c1c-2n(CCCN2CCCC2)c(=O)c2cc(F)ccc12`, the growth was 4.61% (active). In the case of `COc1cc(C2=NN(C=O)C(c3cccc(Nc4ccnc5cc(Cl)ccc45)c3)C2)cc(OC)c1OC` (stereo not given), the growth is 69.3%. As for `N#Cc1c(-c2ccccc2)cc(-c2ccccc2)n(CCCCC(=O)O)c1=O`, the growth was 115%.

As for `CCOC(=O)/C=C1/SC(=Nc2ccc(C#N)cc2)N(Cc2ccco2)C1=O`, the growth is 51.2%.

Regarding `O=C(NCCNC(=O)Oc1cccc2ccccc12)Oc1cccc2ccccc12`, the growth is 96.4%.

For the compound `Oc1ccc(/C=N/Nc2nc3ccccc3s2)c(O)c1`, the growth was 21.5%. On the same count and under the same terms, then `C=C1CC[C@@H]2[C@](C)(COC(C)=O)[C@H](OC(C)=O)CC[C@@]2(C)[C@@H]1CC(NCc1ccccc1)C1=CCOC1=O` (stereo not given in full), with 35.9%; and `Nc1nc(SCc2cccnc2)c2ncn(C3OC(CO)C(O)C3O)c2n1` (stereo not given), with 112%; and `COc1ccc(C2=NN(C=O)C(c3cccc(Nc4ccnc5cc(Cl)ccc45)c3)C2)cc1` (stereo not given), with 40.1%. With `O=CN1N=C(c2ccc(Nc3ccnc4cc(Cl)ccc34)cc2)CC1c1ccc(Cl)cc1` (stereo not given), the growth is 38.1%. The same measure, in the same setting: under `Cc1sc2nc(N3CCCCC3)[nH]c(=O)c2c1C` stands 100%. The same measure, in the same setting: then `Cc1ccc(N/N=C(/C(=O)c2ccc(Cl)cc2)c2nc(C)cc(=O)[nH]2)cc1`, with 116%.
